This passage reports inhibition results from PubChem BioAssay AID588689 (Southern Research Specialized Biocontainment Screening …, 2011).

Screen size: about 340,000 compounds; about 1,000 (0.29%) were called active. Cut-off read from the data, not from the text of the source: inconclusive = inhibition above about 29% without an active follow-up result; inactive = below that. A selection follows. Potency and affinity values are given separately.

This experiment deals with Genome polyprotein (Dengue virus type 2 (strain 16681-PDK53)) (UniProt P29991). Description: Dengue-2 NS5 methyltransferase inhibitors, primary screen, biochemical, confirmation dose response (AID 588689). As to conditions: Dengue-2 NS5 methyltransferase capping enzyme assay, at 25 µM, stronger effect = higher value.

Broadly, the inhibition is the change of the read-out against control, counted positive when it falls. As to `O=C(CN1C(=O)c2ccccc2C1=O)OCC(=O)c1ccc(F)cc1`, the inhibition is 5.07% (inactive). For `COc1cc(C(=O)NCC(c2ccco2)N2CCOCC2)cc(OC)c1OC` (stereo not drawn), the inhibition was -3.67% (inactive). Still for that read-out and setting: as for `CCOc1ccc(CCN2C(=S)N([C@@H](CC(C)C)CN3CCCC3CN3C(=S)NC[C@@H]3CC(C)C)C[C@@H]2Cc2ccccc2)cc1` (stereo partly drawn), the figure is 0.65% (inactive); as for `O=C(c1ccc(NC(=S)Nc2ccc(Cl)c(Cl)c2)cc1)N1CCCC1`, -10.3% (inactive). Still for that read-out and setting: as for `Cc1ccc(S(=O)(=O)CC(=O)c2cc3cccc(C)c3oc2=O)cc1`, the figure is 5.44% (inactive); as for `COc1cccc2cc(C(=O)CS(=O)(=O)c3ccc(C)cc3)c(=O)oc12`, 10.9% (inactive); as for `COCCCNC(=O)/C=C/c1c(Cl)cccc1Cl`, -0.74% (inactive). On the same count and under the same terms, as for `Cc1cc(N2C(=O)C(O)=C(C(=O)c3ccco3)C2c2cccc(O)c2)no1` (stereo not drawn), the figure is -4.44% (inactive); as for `CCOc1ccc(C2C(C(=O)c3ccc(C)o3)=C(O)C(=O)N2c2cc(C)on2)cc1OC` (stereo not drawn), 4.09% (inactive); as for `Cc1cc(N2C(=O)C(O)=C(C(=O)c3ccco3)C2c2cccc(Cl)c2)no1` (stereo not drawn), -4.65% (inactive). On to `COC(=O)c1ccc(C2C(C(=O)c3ccc(C)o3)=C(O)C(=O)N2c2cc(C)on2)cc1` (stereo not drawn), for which the inhibition is -3.53% (inactive). For the compound `COc1cccc(C2C(C(=O)c3ccc(C)o3)=C(O)C(=O)N2c2cc(C)on2)c1` (stereo not drawn), the inhibition is -1.77% (inactive). On the same count and under the same terms, as for `Cc1cc(N2C(=O)C(O)=C(C(=O)c3ccc(C)o3)C2c2cccc(Cl)c2)no1` (stereo not drawn), the figure is 10.9% (inactive); as for `O=C(NCN1CCN(c2ccccn2)CC1)c1cnccn1`, -4.12% (inactive). As to `O=C(Nc1cccc([N+](=O)[O-])c1)c1cc(S(=O)(=O)Nc2ccccn2)ccc1Cl`, the inhibition is 0.65% (inactive). For `O=C(COC(=O)CSc1ccc([N+](=O)[O-])cc1)NCC1CCCO1` (stereo not drawn), the inhibition is 5.91% (inactive). `COc1ccc2c(c1)c1ccc3c(c1n2C)C(=O)C=CC3=O`: the inhibition is 5.87% (inactive). Same read-out and setting: as for `Cc1ccc(C)c2c1c1ccccc1n2C`, the figure is 0.78% (inactive); as for `Cc1cc(=O)n(C)c2ccccc12`, -7.77% (inactive). In the case of `Cc1ccc2c(c1)c1ccc3c(c1n2C)C(=O)C=CC3=O`, the inhibition was 47.6% (inactive).

With `CCC(C)NC(=O)CCSCCC(=O)NC(C)CC` (stereo not drawn), the inhibition is -4.42% (inactive).

Turning to `CCCC(C)C(=O)Nc1ccc(S(N)(=O)=O)cc1` (stereo not drawn), the inhibition is -3.64% (inactive). As to `CCOC(=O)C1CCCN(S(=O)(=O)NC[C@H]2O[C@@H](n3cnc4c(N)ncnc43)[C@H](O)[C@@H]2O)C1` (stereo partly drawn), the inhibition was -8.6% (inactive). In addition, the inhibition (measured here: pilot screen replicate inhibition) was -4.29%. Take `Fc1cnc(N2CCc3ccccc32)nc1N1CCc2ccccc21`: the inhibition was -0.68% (inactive). On to `O=C(O)c1ccc2c(c1)C(=O)N(Cc1ccco1)C2=O`, for which the inhibition is 5.56% (inactive). Still for that read-out and setting: as for `Cc1ccc(C(=O)O)cc1-c1ccc(C=C2C(=O)c3ccccc3C2=O)o1`, the figure is -0.73% (inactive). For `O=C1C(=Cc2ccco2)C(=O)c2ccccc21`, the inhibition is -4.01% (inactive).

For `Cc1ccc(C=C2C(=O)c3ccccc3C2=O)o1`, the inhibition was 1.92% (inactive).

As to `O=C(O)c1ccc2c(c1)C(=O)N(N1C(=O)c3ccccc3C1=O)C2=O`, the inhibition is 5.13% (inactive). The same measure, in the same setting: as for `Cc1cc(C(=O)O)ccc1-n1c(C)cc(C=C2C(=O)c3ccccc3C2=O)c1C`, the figure is -19.9% (inactive); as for `COc1cc(COC(=O)c2cnc(C)cn2)c(OC)cc1Br`, 7.48% (inactive); as for `Cc1cc(Br)ccc1SCC(=O)OCC(=O)NCc1ccco1`, 13.5% (inactive). As for `COC(=O)CCC(=O)COc1ccccc1C#N`, the inhibition was -1.61% (inactive). Take `O=S(=O)(O)c1cc(O)c(N=Nc2ccc(O)cc2O)c2ccccc12`: the inhibition is 22.4% (inactive). As to `Oc1ccc(N=Nc2ccc(Br)cc2)c(O)c1`, the inhibition is 7.83% (inactive).

Consider `CCOc1ccc(-n2c(=S)sc3c(=O)n(-c4ccccc4)c(SCC(=O)O)nc32)cc1`, for which the inhibition was -5.28% (inactive). Same read-out and setting: as for `CCOC(=O)CSc1nc2c(sc(=S)n2-c2ccc(OCC)cc2)c(=O)[nH]1`, the figure is 0% (inactive); as for `CC(C)N1C(=O)C(=O)N(CC(=O)N2c3ccccc3NC(=O)CC2C)C1=O` (stereo not drawn), 4.36% (inactive). Same read-out and setting: as for `COCC(C)NC(=O)c1cc(-c2ccccc2OC)on1` (stereo not drawn), the figure is -5.61% (inactive); as for `CCOC(=O)C1=CN2CCCC[C@@H]2CC1=O`, -4.81% (inactive). On the same count and under the same terms, as for `CCOC(=O)C1=CN2CCC[C@H]2CC1=O`, the figure is -9.17% (inactive); as for `Cc1ccc(S(=O)(=O)NCCC(=O)N2CCC(Cc3ccccc3)CC2)cc1`, -2.89% (inactive). For the compound `CCN(CC(=O)Nc1ccccc1C(F)(F)F)C(=O)c1ccc2c(c1)NC(=O)C(C)S2` (stereo not drawn), the inhibition was -4.95% (inactive).

With `NC(=O)C1CCN(C(=O)c2ccc3c(=O)n(Cc4ccco4)c(SCc4ccc([N+](=O)[O-])cc4)nc3c2)CC1`, the inhibition is 12.3% (inactive). As to `CC1(NC(=O)N2CCOCC2)CCS(=O)(=O)C1` (stereo not drawn), the inhibition is 0% (inactive).

For `CC1(C)CC(=O)C(C(C2=C(O)CC(C)(C)CC2=O)c2ccc([N+](=O)[O-])cc2)C(=O)C1` (stereo not drawn), the inhibition is 1.82% (inactive). Same read-out and setting: as for `CC1(C)CC(=O)C(C(C2=C(O)CC(C)(C)CC2=O)c2ccc(Cl)c([N+](=O)[O-])c2)C(=O)C1` (stereo not drawn), the figure is -1.46% (inactive). On the same count and under the same terms, as for `COc1cc(C(=O)NCC(=O)N2CCN(S(=O)(=O)c3ccccc3C(F)(F)F)CC2)cc(OC)c1OC`, the figure is -3.36% (inactive). The same measure, in the same setting: as for `C=CSc1sc(Cl)c(N2CCOCC2)c1[N+](=O)[O-]`, the figure is 0% (inactive); as for `O=c1sc2ccccc2c(N2CCOCC2)c1[N+](=O)[O-]`, -3.49% (inactive); as for `O=C(O)CCN1C(=O)C(=C2CCCCCC2)SC1=S`, 10.4% (inactive).

Consider `CC1CN(C2=NC(=O)/C(=C3/C(=O)N(Cc4ccc(F)cc4)c4ccccc43)S2)CC(C)O1` (stereo not drawn), for which the inhibition was -3.91% (inactive). The same measure, in the same setting: as for `CN1C(=O)/C(=C2\SC(=S)N(CCCCCC(=O)O)C2=O)c2ccccc21`, the figure is -1.55% (inactive); as for `COCCN1C(=O)/C(=C2/C(=O)N(CC(=O)Nc3ccccc3Cl)c3ccccc32)SC1=S`, 6.48% (inactive); as for `O=C(O)CCN1C(=O)/C(=C2\C(=O)N(Cc3ccccc3Cl)c3ccccc32)SC1=S`, 22.2% (inactive). Same read-out and setting: as for `NN1C(=O)/C(=C2/Sc3ccccc3N2CCCS(=O)(=O)O)SC1=S`, the figure is -12.9% (inactive); as for `CC(C)NC(=O)COC(=O)c1ccccc1Oc1ccccc1`, -2.2% (inactive).
